High-throughput results: PubChem BioAssay, National Center for Advancing Translational Sciences (NCATS)
A selection: hits, their analogues and other compounds. The true share with any hit is near 2.4%.
D2 ag-1: activates the human D2 dopamine receptor; activation, % at 2 µM; P14416; 340,000 tested, 0.53% active; HEK293 T-REx D2 cells, calcium flux agonist mode;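 active = activation over 3 SD above normal in the single-dose calcium agonist read, cut at about 30% in these data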; note: 0% is about no effect
Target sequence (P14416 whole entry, looked up): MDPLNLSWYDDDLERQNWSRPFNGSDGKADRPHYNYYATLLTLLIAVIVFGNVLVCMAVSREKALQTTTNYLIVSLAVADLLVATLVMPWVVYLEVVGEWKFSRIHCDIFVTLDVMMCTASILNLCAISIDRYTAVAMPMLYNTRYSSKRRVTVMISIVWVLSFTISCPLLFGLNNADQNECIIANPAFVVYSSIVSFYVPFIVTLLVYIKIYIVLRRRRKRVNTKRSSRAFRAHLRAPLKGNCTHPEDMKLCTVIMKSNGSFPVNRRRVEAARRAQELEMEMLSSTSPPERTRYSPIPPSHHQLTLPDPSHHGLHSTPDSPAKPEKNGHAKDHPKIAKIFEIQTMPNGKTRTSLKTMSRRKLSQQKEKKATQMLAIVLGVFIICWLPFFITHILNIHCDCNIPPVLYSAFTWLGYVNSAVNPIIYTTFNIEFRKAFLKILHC
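Agonism is scored from calcium flux in a force-coupled, inducible HEK293 cell line expressing D2, read kinetically for 180 s after compound addition against dopamine controls.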
D2 PAM-1: positive allosteric modulators of human D2 dopamine receptor; P14416; HEK293 T-REx D2, calcium flux, EC20 dopamine potentiation; potentiation, % at 10 µM; 340,000 tested, 0.34% active;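 active = potentiation over 3 SD above the plate norm, cut at about 30% in these data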; note: 0% is about no effect
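Primary screen. Calcium kinetics in induced HEK293 T-REx D2 cells: compound pre-addition 180 s, EC20 dopamine, 180 s more.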
D2 antag: antagonists of human D2 dopamine receptor; P14416; HEK293 TREx D2 cells, calcium flux, dopamine EC80; inhibition, % at 10 µM; 340,000 tested, 2% active; in the data active = inhibition above about 30%; inactive = below that, where a call was filed; note: 0% is about no effect
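Read-out: kinetic calcium fluorescence (1 cycle/s) in inducible HEK293 T-REx D2 cells after an EC80 dopamine addition that followed 180 s compound preincubation. Loss of the dopamine response indicates antagonism.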
D2 PAM-2: potentiates the human D2 dopamine receptor allosterically. DiscoveRx D2 beta-arrestin cells, luminescence, 90 min; 100% = 57 uM dopamine signal. 360,000 tested, 0.23% active. potentiation, % (test concentration not listed). AID 624464; in the data active = potentiation above about 50%; inconclusive = mostly about 30% to 49%
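PathHunter beta-arrestin assay in DiscoveRx D2 cells. Compounds were added with an EC20 of dopamine (50 nM final) for 90 min at 37 deg C. Luminescence was read 1 h after detection reagent, with 57 uM dopamine as the EC100 control.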
D2 ag-2: human D2 receptor agonism in beta-arrestin assay | P14416 | DiscoveRx PathHunter D2 beta-arrestin, luminescence, 90 min; 100% = 57 uM dopamine signal | activation, % (no concentration beside the values) | 360,000 tested, 0.084% active; in the data active = activation above about 40%; inconclusive = between about 15% and that limit
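DiscoveRx PathHunter D2 beta-arrestin cells (2,100/well) attached overnight, then compound-stimulated 90 min at 37 C in HBSS/10 mM HEPES/0.1% Tween-20 buffer; beta-galactosidase complementation read by luminescence after 1 h at ambient temperature. Dopamine 57 uM final (EC100) as control.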
An asterisk follows results filed as active; ? = inconclusive; / = no result shown; ! = not confirmed by another sample.

SMILES	D2 ag-1	D2 PAM-1	D2 antag	D2 PAM-2	D2 ag-2
Cc1cccc(CS(=O)(=O)Cc2ccc(C(=O)N3CCC4(CC3)OCCO4)o2)c1	-1	11	40*	16	-3
Cc1ncc([N+](=O)[O-])n1CCOC(N)=O	-1	5	38*	-11	-1
Cc1ccsc1C(=O)C1CCCN(Cc2c(C)nn(C(C)C)c2C)C1 (centres undefined)	-1	-18	57*	-12	-2
CNc1ccc2oc(C[C@H]3O[C@@]4(CC[C@H]3C)O[C@H]([C@H](C)C(=O)c3ccc[nH]3)[C@H](C)C[C@H]4C)nc2c1C(=O)O	96*	-18	62*	-16	-11
CN1CCC(OC(=O)C2c3ccccc3Oc3ccccc32)CC1	1	-18	33*	-34	-3
O=c1[nH]c2ccccc2n1C1CCN(CCCC(c2ccc(F)cc2)c2ccc(F)cc2)CC1	2	-29	87*	-29	1
COc1ccc(NC(=O)CN2C(=O)CN=C(c3ccccc3)c3ccccc32)c(OC)c1	1	-9	/	/	/
CC(=O)c1ccc(OC(NC(=O)c2ccco2)C(Cl)(Cl)Cl)cc1 (centres undefined)	-1	32*	6	-1	-1
O=C(Nc1ccc2c(c1)OCO2)c1cccn(Cc2ccccc2)c1=O	/	17	/	/	/
O=C(CNC(=O)c1cccc(Cl)c1)Nc1ccc(Br)cc1C(=O)c1ccccc1	1	-11	9	-20	1
CC1CCCN(c2ccc(C(=O)N3CCC4(CC3)OCCO4)cc2[N+](=O)[O-])C1 (centres undefined)	3	6	-4	-6	0
O=C1CC(c2ccccc2Br)c2c(c3ccccc3oc2=O)O1 (centres undefined)	0	3	/	/	/
COC(=O)C(O)(c1ccc(NC(=S)NC(=O)c2ccc(Cl)cc2Cl)cc1)C(F)(F)F (centres undefined)	11	32*	0	-32	-6
COc1ccc(F)cc1C(=O)C1CCCN(Cc2cnc(C)s2)C1 (centres undefined)	1	-18	17	-5	-2
CN1CC(C(=O)c2ccc(F)cc2)C(c2c(F)cccc2Cl)C1 (centres undefined)	0	-12	5	-24	-3
Cc1cccc(-n2c(CC3C(=O)Nc4ccc(C)cc43)nc3ccccc3c2=O)c1 (centres undefined)	4	4	/	/	/
CNC(C)Cc1ccccc1Sc1ccc(O)cc1 (centres undefined)	0	-21	67*	-42	-4
C[C@H]1OC[C@@H](C[N+](C)(C)C)O1	40*	-6	13	1	-6
COc1cc(/C=C/c2nc3ccccc3c(=O)n2-c2ccc(Br)c(C)c2)ccc1O	0	/	/	/	/
COc1ccccc1CN1CCCC(C(=O)c2ccccc2OC)C1 (centres undefined)	0	-16	-7	-25	2
CCN1/C(=C/C=C/C2=[N+](CC)c3ccccc3C2(C)C)C(C)(C)c2ccccc21	/	/	/	-50	-5
O=C(c1ccc(CS(=O)(=O)c2ccccc2)o1)N1CCC2(CC1)OCCO2	-1	4	-11	-5	-1
CCOc1ccc(CN2CCCC(C(=O)c3ccccc3OC)C2)cc1 (centres undefined)	0	-24	72*	-21	7
COC(=O)C1C=C2c3cccc4[nH]cc(c34)CC2N(C)C1 (centres undefined)	79*	-30	62*	/	/
CCOC(=O)c1ccc(NC(=O)c2cccn(Cc3ccccc3F)c2=O)cc1	1	11	/	/	/
SMILES	D2 ag-1	D2 PAM-1	D2 antag	D2 PAM-2	D2 ag-2
Cc1ccsc1C(=O)C1CCCN(Cc2ccn[nH]2)C1 (centres undefined)	0	5	12	-28	-2
Nc1c(C(=O)Nc2ccc(Cl)c(C(F)(F)F)c2)sc2nc3c(cc12)N1CCC3CC1	0	-2	/	/	/
Cc1cc(C)cc(OCC(=O)Nc2ccc(Cl)cc2C(=O)c2ccccc2)c1	-1	-8	/	/	/
Cc1ccc(Cn2cccc(C(=O)Nc3ccc4c(c3)OCO4)c2=O)cc1	0	0	/	/	/
CN1/C(=C\C=Nc2ccccc2)C(C)(C)c2ccccc21	1	-2	-4	-8	3
CCOC(=O)c1c(C)n(Cc2ccco2)c2c1cc(O)c1ccccc12	1	-6	-9	72*	?
CC(=O)OCC[N+](C)(C)C	45*	6	-17	1	-4
CN1/C(=C\C=C\C2=[N+](C)c3ccc4ccccc4c3C2(C)C)C(C)(C)c2ccccc21	2	27	39*	/	/
CN1CCN(c2csc3ccc(F)cc3c2=O)CC1	/	17	/	/	/
Cc1sc2ncn(CC(=O)N3CCC4(CC3)OCCO4)c(=O)c2c1C	0	30*	10	1	-2
